# Experimental data taken from PubChem BioAssay (Tox21).
# “And” between values parts separate entries of the source, which are not always exact repeats. Identical values can stand only once. Records with an inconclusive call do not appear. A call without a number means that no potency is given here. Where a structure was tested more than once in an assay, its records may differ in their call. The source made the active and inactive calls. Unless noted, the call rests on the fitted dose curve.
# System: not listed separately
# Assay: p53 small molecule agonists, cell-based qHTS assay (AID 1963582; active means well fitted activation curve with a large enough effect in the signal ratio in the repeat runs, not every such curve was filed as active; the % refers to the signal ratio)
# Details: HCT-116 p53RE-bla reporter, beta-lactamase FRET ratio, 16 h; series mostly up to 66 µM; activation: at the top concentration
# How it was run: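 Read-out is beta-lactamase FRET fluorescence after 2 h at room temperature with LiveBLAzer B/G substrate. p53 response element-bla cells were treated 16 h at 37 C with compounds in DMSO, added 5 h after seeding.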
SMILES,activation,Potency
Cc1ncc(CNC(=O)N(CCCl)N=O)c(N)n1,0.959% [at 30.3 µM] (inactive),
Clc1ccc(Cl)c(Cl)c1,,inactive
CCOC(=O)CC(SP(=O)(OC)OC)C(=O)OCC (centres undefined),,inactive
CCCCCCCCCCCCCCCCn1cc[n+](C)c1,,inactive
COc1ccc(N)cc1,,inactive
O=C(O)c1ccc(=O)[nH]c1,0.196% [at 30.3 µM] (inactive),
O=[N+]([O-])c1cc(Cl)c(Cl)c(Cl)c1,-3.46% (inactive),
c1ccc(NNc2ccccc2)cc1,,inactive
CCCSC(=O)Cl,0.0084% (inactive),
COCCl,,inactive
OCC(O)CO,,inactive
O=C1C2CC=CCC2C(=O)N1SC(Cl)(Cl)Cl (centres undefined),-2.41% (inactive),
CNC(=O)N(C)c1nnc(C(C)(C)C)s1,,inactive
COc1cc(N)c(Cl)cc1C(=O)NC1CN2CCC1CC2 (centres undefined),1.63% [at 30.3 µM] (inactive),
CCCCCCCCCl,,inactive
COc1cc(OC)nc(NC(=O)NS(=O)(=O)c2ncccc2C(=O)N(C)C)n1,-0.101% (inactive),
NC(=S)c1c(Cl)cccc1Cl,-0.263% (inactive),
NNC(N)=S,0.259% (inactive),
OCCCCO,,inactive
NNC(=O)c1ccccc1,-1.55% (inactive),
Nc1ccc(Cl)c(Cl)c1,,inactive
CCOP(=O)(OCC)OP(=O)(OCC)OCC,0.0327% (inactive),
COP(=S)(OC)Oc1cc(Cl)c(Cl)cc1Cl,,inactive
CC(=O)C(C)(C)C,-2.55% (inactive),
CCOP(=O)(CN(CCO)CCO)OCC,-2.32% (inactive),
c1ccc(Nc2ccc3ccccc3c2)cc1,,inactive
COC(=O)c1ccccc1CS(=O)(=O)NC(=O)Nc1nc(OC)cc(OC)n1,-4.66% (inactive),

# Molecular target: 5-hydroxytryptamine receptor 2A (Homo sapiens) (UniProt P28223)
# Assay: 5-hydroxytryptamine receptor 2A (HTR2A) small molecule antagonists, cell-based qHTS assay (AID 1963586); further: nearly all actives have a fitted effect of over 45% in size; further: potency means the concentration at half of the fitted maximal effect
# Details: HTR2A-CHO cells, DOI-induced calcium flux, fluorescence; series mostly up to 61.5 µM; activity, negative = inhibition: at the top concentration
# How it was run: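 CHO cells stably expressing human HTR2A were plated for 18 h at 37 C, then loaded with calcium dye for 1 h. Compounds were preincubated 5 min at room temperature before DOI (4 nM solution) was added. Kinetic fluorescence was read for 3 min.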
# Chain of 5-hydroxytryptamine receptor 2A (Homo sapiens) (P28223 whole entry, looked up): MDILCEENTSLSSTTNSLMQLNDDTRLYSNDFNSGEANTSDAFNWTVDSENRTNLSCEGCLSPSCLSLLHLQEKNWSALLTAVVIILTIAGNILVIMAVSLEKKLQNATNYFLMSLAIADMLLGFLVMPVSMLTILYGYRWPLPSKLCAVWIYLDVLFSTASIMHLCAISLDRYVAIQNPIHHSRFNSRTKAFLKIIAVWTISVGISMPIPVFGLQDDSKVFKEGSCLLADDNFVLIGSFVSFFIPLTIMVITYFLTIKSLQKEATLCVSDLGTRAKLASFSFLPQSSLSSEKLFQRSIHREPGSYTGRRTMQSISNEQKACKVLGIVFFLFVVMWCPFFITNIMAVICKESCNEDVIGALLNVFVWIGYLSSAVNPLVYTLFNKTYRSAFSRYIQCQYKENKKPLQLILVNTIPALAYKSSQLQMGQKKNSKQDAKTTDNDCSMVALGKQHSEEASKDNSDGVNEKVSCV
SMILES,Potency,"activity, negative = inhibition"
Cc1ccc(N)cc1Cl,inactive,
Cc1ncc(CNC(=O)N(CCCl)N=O)c(N)n1,,5.38% [at 28.5 µM] (inactive)
O=C(O)COc1cc(Cl)c(Cl)cc1Cl,inactive,
Clc1ccc(Cl)c(Cl)c1,inactive,
CCCC[n+]1ccc(C)cc1,inactive,
CCCCCCCCCCCCCCCCn1cc[n+](C)c1,inactive,
COc1ccc(N)cc1,inactive,
O=C(O)c1ccc(=O)[nH]c1,,7.22% [at 28.5 µM] (inactive)
O=[N+]([O-])c1cc(Cl)c(Cl)c(Cl)c1,,22.3% (inactive)
c1ccc(NNc2ccccc2)cc1,inactive,
CCCSC(=O)Cl,,12.6% (inactive)
COCCl,inactive,
O=C1C2CC=CCC2C(=O)N1SC(Cl)(Cl)Cl (centres undefined),,-20.6% (inactive)
CNC(=O)N(C)c1nnc(C(C)(C)C)s1,inactive,
COc1cc(N)c(Cl)cc1C(=O)NC1CN2CCC1CC2 (centres undefined),5.79 µM (active),
CCCCCCCCCl,inactive,
COc1cc(OC)nc(NC(=O)NS(=O)(=O)c2ncccc2C(=O)N(C)C)n1,,8.58% (inactive)
NC(=S)c1c(Cl)cccc1Cl,,13.7% (inactive)
NNC(N)=S,inactive,

SMILES,Potency,"activity, negative = inhibition"
OCCCCO,inactive,
NNC(=O)c1ccccc1,,38.7% (inactive)
CCCCCCCCCCCCCCCCCC(=O)O,inactive,
O=C(NC(=O)c1c(F)cccc1F)Nc1ccc(Cl)cc1,inactive,
Nc1ccc(Cl)c(Cl)c1,inactive,
CCOP(=O)(OCC)OP(=O)(OCC)OCC,,16.5% (inactive)
CC1C=[C-]C=C1.[C-]#[O+].[C-]#[O+].[C-]#[O+].[Mn],inactive,
CCOP(=O)(OCC)SCCSCC,inactive,
CCCCCCCCCCCCCCCC[N+](C)(C)C,,100% [at 28.5 µM] (inactive)
CC(C)=C[C@@H]1[C@@H](C(=O)OCc2coc(Cc3ccccc3)c2)C1(C)C,inactive,
CCCCCCCCCC(CC)c1ccc(S(=O)(=O)O)cc1 (centres undefined),inactive and 37.5 µM (active),
COP(=S)(OC)Oc1cc(Cl)c(Cl)cc1Cl,inactive,
CC(=O)C(C)(C)C,,20.4% (inactive)
CCOP(=O)(CN(CCO)CCO)OCC,,5.34% (inactive)
c1ccc(Nc2ccc3ccccc3c2)cc1,,-11.2% (inactive)
Nc1ccc(Cl)cc1N,inactive,
COC(=O)c1ccccc1CS(=O)(=O)NC(=O)Nc1nc(OC)cc(OC)n1,,34.5% (inactive)
C1CN2CCN1CC2,inactive,

# Molecular target: 5-hydroxytryptamine receptor 2A (Homo sapiens) (UniProt P28223)
# Assay: 5-hydroxytryptamine receptor 2A (HTR2A) small molecule agonists, cell-based qHTS assay (AID 1963587); further: nearly all actives have a fitted effect of over 30% in size; further: potency means the concentration at half of the fitted maximal effect
# Details: HTR2A-CHO cells, calcium flux fluorescence, agonist mode; series mostly up to 76.8 µM; activation: at the top concentration
# How it was run: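 Kinetic calcium-flux fluorescence (2 min, 1 sec intervals) after compound addition in agonist mode. HTR2A-CHO cells were cultured 18 h, then dye-loaded 1 h at 37 C.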
SMILES,activation,Potency
Cc1ncc(CNC(=O)N(CCCl)N=O)c(N)n1,1.05% [at 35.6 µM] (inactive),
O=C(O)COc1cc(Cl)c(Cl)cc1Cl,,inactive
Clc1ccc(Cl)c(Cl)c1,,inactive
CCOC(=O)CC(SP(=O)(OC)OC)C(=O)OCC (centres undefined),,inactive
CCCC[n+]1ccc(C)cc1,,inactive and 43.4 µM (active) and 39 µM (active)
COc1ccc(N)cc1,,inactive
O=C(O)c1ccc(=O)[nH]c1,-1.84% [at 35.6 µM] (inactive),
CCCSC(=O)Cl,3.57% (inactive),
O=C1C2CC=CCC2C(=O)N1SC(Cl)(Cl)Cl (centres undefined),,24.1 µM (active)
CNC(=O)N(C)c1nnc(C(C)(C)C)s1,,inactive
COc1cc(N)c(Cl)cc1C(=O)NC1CN2CCC1CC2 (centres undefined),-5.63% [at 35.6 µM] (inactive),
CCCCCCCCCl,,inactive
COc1cc(OC)nc(NC(=O)NS(=O)(=O)c2ncccc2C(=O)N(C)C)n1,-0.504% (inactive),
NC(=S)c1c(Cl)cccc1Cl,-1.2% (inactive),
NNC(N)=S,,inactive
OCCCCO,,inactive
NNC(=O)c1ccccc1,2.55% (inactive),
CCCCCCCCCCCCCCCCCC(=O)O,,inactive
O=C(NC(=O)c1c(F)cccc1F)Nc1ccc(Cl)cc1,,inactive
Nc1ccc(Cl)c(Cl)c1,,inactive
CCOP(=O)(OCC)OP(=O)(OCC)OCC,-0.0912% (inactive),
CC1C=[C-]C=C1.[C-]#[O+].[C-]#[O+].[C-]#[O+].[Mn],,inactive
CCOP(=O)(OCC)SCCSCC,,inactive
CCCCCCCCCCCCCCCC[N+](C)(C)C,,18.8 µM (active) and 38.9 µM (active)
CC(C)=C[C@@H]1[C@@H](C(=O)OCc2coc(Cc3ccccc3)c2)C1(C)C,,inactive
CC(=O)C(C)(C)C,-0.216% (inactive),
CCOP(=O)(CN(CCO)CCO)OCC,-0.213% (inactive),
c1ccc(Nc2ccc3ccccc3c2)cc1,,inactive
Nc1ccc(Cl)cc1N,,20.3 µM (active) and 6.16 µM (active)
C1CN2CCN1CC2,,inactive and 54.9 µM (active)
